Screening data (PubChem)
A selection: hits, their analogues and other compounds. The true share with any hit is near 17%.
ClpP mod: qHTS Assay for Activators of ClpP. ATP-dependent Clp protease proteolytic subunit (Bacillus subtilis (strain 168)), P80244. purified B. subtilis ClpP, FRET peptide cleavage, 20 min. Potency, µM (doses to about 57.5 µM), for inactives: at the highest dose activity change, negative = active. 1.9% of 340,000 active. AID 651965, 2013; active means well fitted falling curve with a large enough effect; inconclusive means small, poorly fitted or top-dose-only effect; inactive means no such curve, though single readings can be large or run the other way; further: the source files actives as falling curves though it sought activators and does not explain the sign; nearly all actives have a fitted effect of over 65% in size
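FRET quenching reversal measured ClpP activation: 10 microg/mL B. subtilis ClpP at pH 8 with the FRET-FV decapeptide, read at 430 nm after 320 nm excitation. The 20-min minus 0-min signal was scaled between DMSO/no-enzyme wells and ADEP (5.8 microM final).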
TDP1 block: qHTS Assay for Inhibitors of Tyrosyl-DNA Phosphodiesterase (TDP1); Tyrosyl-DNA phosphodiesterase 1 (Homo sapiens), Q9NUW8; recombinant TDP1, AlphaScreen DNA substrate cleavage; Potency, µM (highest dose often 130 µM), without a hit: top-dose activity change, negative = inhibition, actives largely listed as inhibitors; 0.28% of 350,000 active; AID 485290, 2010; further: on the % scale 0 is the no-effect control and ±100 the full control effect; nearly all actives have a fitted effect of over 40% in size
Target sequence (Q9NUW8 whole entry, looked up): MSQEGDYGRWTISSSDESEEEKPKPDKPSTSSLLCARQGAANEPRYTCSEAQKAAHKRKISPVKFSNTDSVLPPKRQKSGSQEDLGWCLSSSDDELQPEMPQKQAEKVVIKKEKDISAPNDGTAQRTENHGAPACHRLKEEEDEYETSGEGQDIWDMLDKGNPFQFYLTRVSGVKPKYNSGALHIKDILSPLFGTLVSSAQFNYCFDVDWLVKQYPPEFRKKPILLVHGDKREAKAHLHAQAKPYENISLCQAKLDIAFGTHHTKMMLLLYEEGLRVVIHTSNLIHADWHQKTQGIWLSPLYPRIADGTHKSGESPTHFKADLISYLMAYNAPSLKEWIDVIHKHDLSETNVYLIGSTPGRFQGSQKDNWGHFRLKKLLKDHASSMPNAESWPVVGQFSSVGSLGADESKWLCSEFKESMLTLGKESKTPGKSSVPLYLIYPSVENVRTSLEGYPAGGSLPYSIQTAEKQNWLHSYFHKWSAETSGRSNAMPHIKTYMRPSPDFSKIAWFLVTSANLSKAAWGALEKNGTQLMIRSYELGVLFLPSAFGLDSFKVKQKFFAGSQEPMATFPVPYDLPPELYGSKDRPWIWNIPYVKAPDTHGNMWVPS
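Signal: AlphaScreen proximity between streptavidin donor and anti-FITC acceptor beads on intact substrate. Reaction: Tdp1 1 nM, substrate 15 nM final, 5 min RT after 15 min compound preincubation.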
DT40 TDP1 no CPT: qHTS for Inhibitors of human tyrosyl-DNA phosphodiesterase 1 (TDP1): qHTS in cells in absence of CPT; DT40 Tdp1-/- hTDP1 cells, no CPT, ATP luminescence, 48 h; Potency, µM (highest dose often 46.2 µM), without a hit: at the highest dose activity change, negative = growth inhibition, usual class: inhibitors; 15% of 420,000 active; further: on the % scale 0 is the no-effect control and ±100 the full control effect; nearly all actives have a fitted effect of over 55% in size
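Stably hTDP1-transfected Tdp1-null chicken DT40 cells were treated with library compounds minus camptothecin and grown for at least 48 hr at 37 °C, after which cellular ATP was quantified by luminescence.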
DT40 TDP1 CPT: qHTS for Inhibitors of human tyrosyl-DNA phosphodiesterase 1 (TDP1): qHTS in cells in presence of CPT. chicken DT40 Tdp1-/-;hTDP1 cells + 20 nM CPT, ATP luminescence, 48 h. Potency, µM (highest dose often 46.2 µM), without a hit: at the highest dose activity change, negative = growth inhibition, most hits filed as inhibitors. 12% of 420,000 active; further: on the % scale 0 is the no-effect control and ±100 the full control effect; nearly all actives have a fitted effect of over 55% in size
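Cell growth measured by CellTiter-Glo luminescence after a minimum 48 h, 37 C compound exposure with 20 nM CPT in Tdp1-knockout DT40 cells stably expressing hTDP1, seeded 400/well; qHTS titration format.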
* marks the source's active call; other numbers are inactive results; ? = inconclusive; · = no result shown; [ ] = another dose, or the depositor's remark. Unless noted, the call rests on the fitted dose curve; in most records, active means well fitted curve in the direction sought with a large enough effect; inconclusive means small, poorly fitted or top-dose-only effect, or another doubt; inactive means no such curve, though single readings can be large; an effect the other way counts as inactive or inconclusive. Potency means the concentration at half of the fitted maximal effect.

SMILES	ClpP mod	TDP1 block	DT40 TDP1 no CPT	DT40 TDP1 CPT
COc1ccc(CNC(=O)N2CCc3ccccc3C2)cc1	·	·	?	-3.6%
Cc1ccc(S(=O)(=O)NCCC(=O)NCc2ccccc2)cc1	0.2%	1.0%	-13.0%	-19.4%
CC(C)(C)c1csc(NC(=O)Cn2c(=O)oc3ccccc32)n1	0.3%	0.0%	?	16.4µM*
Cc1ccc(S(=O)(=O)N2CCCCC2)cc1NC(=O)CCNC(=O)c1ccc([N+](=O)[O-])cc1	1.1%	-2.3%	16.4µM*	23.1µM*
COc1cc(F)cc(-c2ccc3c(c2)c(-c2cccs2)c(-c2cc(OC)cc(OC)c2)n3C)c1	5.0%	2.8%	23.1µM*	18.4µM*
Cc1cccc(CN(C)C[C@H]2OCc3cnnn3CCCC(=O)N([C@H](C)CO)C[C@@H]2C)c1	0.7%	·	-22.9%	-17.6%
CCOc1ccc(OCC)c(NC(=O)C2CCN(S(=O)(=O)c3c(C)[nH]c(=O)[nH]c3=O)CC2)c1	·	2.5%	?	18.4µM*
COc1ccc(OC)c(CNc2ncnc3onc(C)c23)c1	-0.9%	4.2%	?	?
COc1cc(OC)c(NC(=O)Nc2ccccc2OCc2cc(=O)n3cc(C)ccc3n2)cc1Cl	-1.8%	2.7%	9.2µM*	8.2µM*
Cc1cc(/C=C/c2c(C)cnc3ccccc23)ccc1N(C)C	-0.5%	·	8.91µM*	8.91µM*
O=C(Cn1c(=O)oc2cc(S(=O)(=O)NCc3ccccc3)ccc21)N(CCO)Cc1ccccc1	0.3%	-0.9%	14.6µM*	?
CN1CCN(c2ncc3c(n2)CCN(Cc2ccccc2Cl)C3)CC1	-0.5%	-1.2%	?	?
CCOC(=O)c1c(NC(=O)c2noc3c2CC(C(C)(C)C)CC3)sc2c1CCCC2 (configuration not stated)	-4.6%	-0.9%	-6.1%	-13.8%
Cc1ccc(NC(=O)CCNS(=O)(=O)c2ccccc2)c(C(=O)c2ccccc2)c1	-2.5%	0.0%	?	20.6µM*
CCC(=O)N1CCC(C)(C(=O)NCc2ccc(F)cc2)C1 (configuration not stated)	1.7%	·	22.2%	1.7%
COc1ccccc1S(=O)(=O)N(C)C[C@H]1Oc2cc(Br)ccc2S(=O)(=O)N([C@@H](C)CO)C[C@H]1C	1.0%	·	16.4µM*	29.1µM*
CCOC(=O)C1(CC2CC2)CCN(Cc2cnc(-c3ccccc3C)nc2)CC1	1.4%	2.6%	18.4µM*	14.6µM*
COc1cccc(CNC(=O)c2c(OC)cc(=O)n3c2CCN(C(=O)C2CC24CCCCC4)CC3)c1 (configuration not stated)	·	·	-15.1%	-0.5%
O=C1/C(=C/c2cccc(F)c2)Oc2cc(O)ccc21	-1.6%	·	?	?
O=C(COC(=O)Cc1ccc(-c2ccccc2)cc1)NCc1ccccc1	0.8%	0.6%	-22.4%	?
COc1cc(C2C(C#N)=C(N)Oc3cc(N)ccc32)cc(OC)c1OC (configuration not stated)	-0.6%	5.2%	0.651µM*	0.92µM*
CC1CC(C)CN(S(=O)(=O)c2ccc(C(=O)N(C)Cc3ccccc3)cc2)C1 (configuration not stated)	0.4%	-0.3%	20.6µM*	?
CN(C)CCC(=O)c1ccc2c(c1)OCO2	0.5%	4.2%	3.66µM*	3.66µM*
CC(C)NC[C@H](O)COc1cccc2ccccc12	-9.0%	4.9%	?	?
O=C(Nc1ccc(Cl)cc1)c1cc2c(cc1O)[nH]c1ccccc12	-0.2%	·	4.11µM*	3.26µM*
SMILES	ClpP mod	TDP1 block	DT40 TDP1 no CPT	DT40 TDP1 CPT
Cc1oc(-c2ccc(C(=O)Nc3cccc(C(F)(F)F)c3)cc2)nc1CSc1ccccc1	4.4%	2.8%	16.4µM*	23.1µM*
COC(=O)[C@]12CCCCC=C1N(Cc1ccccc1)C(=O)[C@H](CC(=O)NCCc1ccccc1OC)C2	-0.7%	·	?	?
CCOc1ccc2oc(C(=O)NCC(c3ccco3)N(C)C)c(C)c2c1 (configuration not stated)	?	3.3%	23.1µM*	16.4µM*
Cc1coc2c1C(=O)C(=O)c1c-2ccc2c(C)cccc12	-0.4%	5.9%	4.61µM*	2.91µM*
O=C(NCC(c1cccs1)S(=O)(=O)c1cccs1)c1ccc(Cl)cc1 (configuration not stated)	-0.4%	7.8%	18.4µM*	?
Cc1ccc(C(=O)NC(=C(Cl)Cl)S(=O)(=O)c2ccc(C)cc2)cc1	-10.5%	7.0%	?	?
CCCCCCCCCC[n+]1ccc(/C=C/c2ccc(N(C)C)cc2)c2ccccc21	-2.8%	·	0.316µM*	0.355µM*
O=C(Nc1ccccc1C(=O)Nc1ccc(Br)cn1)c1ccccc1Cl	-9.7%	0.7%	?	14.6µM*
COc1ccc(CCNC(=O)CCCOc2cccc(C)c2C)cc1OC	1.0%	·	?	?
COc1cc(NC(=O)c2cc(-c3ccccc3O)no2)cc(OC)c1OC	-1.9%	2.6%	1.64µM*	2.31µM*
C/C(=N/NC(=O)CN1CCN(S(=O)(=O)c2ccc(C)cc2)CC1)c1ccco1	-0.5%	5.1%	0.3%	-0.9%
Cc1cc(NC(=O)c2ccc(-c3ccccc3[N+](=O)[O-])o2)no1	-0.4%	1.2%	?	?
O=C1N=C(N2CCCCC2)S/C1=C\c1ccncc1	0.3%	-1.4%	-29.1%	6.2%
CCOC(=O)C1(CC2CCCCO2)CCN(C(=O)Nc2ccc(C(=O)OC)cc2)CC1 (configuration not stated)	-3.8%	0.0%	?	?
N#Cc1ccc(NC(=O)COC(=O)c2cccnc2Cl)cc1	1.0%	-1.2%	-15.4%	0.1%
O=S(=O)(/C=C/C=C/S(=O)(=O)c1ccccc1)c1ccccc1	-3.0%	·	0.0461µM*	0.0259µM*
Cc1sc2nc(CN(C(=O)NC3CCCCC3)C3CCCCC3)[nH]c(=O)c2c1C	-2.9%	-1.1%	20.6µM*	18.4µM*
CCOC(=O)COc1cccc2c(=O)n(CC(=O)NCCc3ccccc3)ccc12	-0.4%	2.6%	-3.2%	-15.9%
Cc1ccccc1CN1CCN(C2CCC2)CC1CCO (configuration not stated)	0.7%	·	-19.4%	-0.2%
N=c1c(C(=O)NCc2ccco2)cc2c(=O)n3ccccc3nc2n1CCc1ccccc1	28.2µM*	4.2%	20.6µM*	18.4µM*
CCOc1cc(/C=N/O)ccc1OS(=O)(=O)c1ccc(C)cc1	-0.8%	2.0%	?	-26.7%
COc1ccc(NC(=O)CN2C(=O)COc3ccc(S(=O)(=O)Nc4ccccc4)cc32)cc1OC	-2.2%	3.8%	-27.3%	-5.1%
Cc1ncc(CO)c(/C=N/NC(=O)c2ccc(O)cc2)c1O	?	-1.1%	-8.0%	1.0%
